Active and inactive are the calls of the source.
What was measured:
[1] = small molecules captured by biotinylated probe aFSTL3 – biochemical, small-molecule microarray, fluorescence 635/667, stem cell growth factor project, primary screen (AID 1064); details: higher = more signal;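 also: measures binding of the biotinylated anti-FSTL3 antibody to printed compounds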
[2] = binders from COS7 lysate, DM2A8 probe, primary screen, torsin A project, cell lysate, small-molecule microarray, fluorescence 635/667 (AID 1065); details: higher = more signal, COS7 lysate expressing mutant human TOR1A
[3] = small molecules captured by biotinylated probe aFGF2 – biochemical, small-molecule microarray, fluorescence 635/667, stem cell growth factor project, primary screen (AID 1067); details: higher = more signal;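 also: measures binding of biotinylated aFGF2 protein to printed compounds on slides; z-score merges feature fluorescence and signal-to-noise across triplicate slides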
[4] = small molecules captured by biotinylated probe aFGF10 – biochemical, small-molecule microarray, fluorescence 635/667, stem cell growth factor project, primary screen (AID 1071); details: higher = more signal;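 also: score merges 667 nm spot intensity and signal to noise from triplicate slides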
[5] = target: Neurogenic locus notch homolog protein 2 (Homo sapiens) (UniProt Q04721); assay: small molecules binding Notch2 protein – biochemical, small-molecule microarray, 635 nm fluorescence, stem cell growth factors, primary screen (AID 1073); details: higher = more signal
[6] = target: Pro-neuregulin-1, membrane-bound isoform (Homo sapiens) (UniProt Q02297); assay: small molecules binding neuregulin-1 protein – biochemical, small-molecule microarray, fluorescence 635/667, psychiatric disease protein project, primary screen (AID 1075); details: NRG1 binding, 635 nm fluorescence, higher = more signal;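 also: score combines 667 nm spot fluorescence with signal to noise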
[7] = tested on: Neuregulin-1 EGF-like domain; assay: small molecules binding NRG1 EGF domain – biochemical, small-molecule microarray, 635 nm fluorescence, primary screen (AID 1081); details: higher = more signal;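 also: binding of the protein to compounds printed on small-molecule microarray slides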
[8] = FRG1 expression reporter modulators in myotubes – cell-based, C2C12 myotubes, firefly/Renilla luciferase, luminescence, FRG1 inhibition for FSHD, primary screen (AID 1084); details: FRG1 promoter luciferase, higher = more signal, called active from +8 up or from −8 down
[9] = small molecules captured by biotinylated probe aFST – biochemical, small-molecule microarray, fluorescence 635/667, stem cell growth factor project, primary screen (AID 1086); details: higher = more signal;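 also: score merges 667 nm fluorescence with signal-to-noise of each printed compound spot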
[10] = binders of probe aHhip on microarray, primary screen, stem cell growth factor project, biochemical, small-molecule microarray, fluorescence 635/667 (AID 1087); details: higher = more signal;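 also: score merges spot fluorescence at 667nm with spot signal to noise ratio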

Neurogenic locus notch homolog protein 2 (Homo sapiens), sequence (Q04721 whole entry, looked up, canonical isoform): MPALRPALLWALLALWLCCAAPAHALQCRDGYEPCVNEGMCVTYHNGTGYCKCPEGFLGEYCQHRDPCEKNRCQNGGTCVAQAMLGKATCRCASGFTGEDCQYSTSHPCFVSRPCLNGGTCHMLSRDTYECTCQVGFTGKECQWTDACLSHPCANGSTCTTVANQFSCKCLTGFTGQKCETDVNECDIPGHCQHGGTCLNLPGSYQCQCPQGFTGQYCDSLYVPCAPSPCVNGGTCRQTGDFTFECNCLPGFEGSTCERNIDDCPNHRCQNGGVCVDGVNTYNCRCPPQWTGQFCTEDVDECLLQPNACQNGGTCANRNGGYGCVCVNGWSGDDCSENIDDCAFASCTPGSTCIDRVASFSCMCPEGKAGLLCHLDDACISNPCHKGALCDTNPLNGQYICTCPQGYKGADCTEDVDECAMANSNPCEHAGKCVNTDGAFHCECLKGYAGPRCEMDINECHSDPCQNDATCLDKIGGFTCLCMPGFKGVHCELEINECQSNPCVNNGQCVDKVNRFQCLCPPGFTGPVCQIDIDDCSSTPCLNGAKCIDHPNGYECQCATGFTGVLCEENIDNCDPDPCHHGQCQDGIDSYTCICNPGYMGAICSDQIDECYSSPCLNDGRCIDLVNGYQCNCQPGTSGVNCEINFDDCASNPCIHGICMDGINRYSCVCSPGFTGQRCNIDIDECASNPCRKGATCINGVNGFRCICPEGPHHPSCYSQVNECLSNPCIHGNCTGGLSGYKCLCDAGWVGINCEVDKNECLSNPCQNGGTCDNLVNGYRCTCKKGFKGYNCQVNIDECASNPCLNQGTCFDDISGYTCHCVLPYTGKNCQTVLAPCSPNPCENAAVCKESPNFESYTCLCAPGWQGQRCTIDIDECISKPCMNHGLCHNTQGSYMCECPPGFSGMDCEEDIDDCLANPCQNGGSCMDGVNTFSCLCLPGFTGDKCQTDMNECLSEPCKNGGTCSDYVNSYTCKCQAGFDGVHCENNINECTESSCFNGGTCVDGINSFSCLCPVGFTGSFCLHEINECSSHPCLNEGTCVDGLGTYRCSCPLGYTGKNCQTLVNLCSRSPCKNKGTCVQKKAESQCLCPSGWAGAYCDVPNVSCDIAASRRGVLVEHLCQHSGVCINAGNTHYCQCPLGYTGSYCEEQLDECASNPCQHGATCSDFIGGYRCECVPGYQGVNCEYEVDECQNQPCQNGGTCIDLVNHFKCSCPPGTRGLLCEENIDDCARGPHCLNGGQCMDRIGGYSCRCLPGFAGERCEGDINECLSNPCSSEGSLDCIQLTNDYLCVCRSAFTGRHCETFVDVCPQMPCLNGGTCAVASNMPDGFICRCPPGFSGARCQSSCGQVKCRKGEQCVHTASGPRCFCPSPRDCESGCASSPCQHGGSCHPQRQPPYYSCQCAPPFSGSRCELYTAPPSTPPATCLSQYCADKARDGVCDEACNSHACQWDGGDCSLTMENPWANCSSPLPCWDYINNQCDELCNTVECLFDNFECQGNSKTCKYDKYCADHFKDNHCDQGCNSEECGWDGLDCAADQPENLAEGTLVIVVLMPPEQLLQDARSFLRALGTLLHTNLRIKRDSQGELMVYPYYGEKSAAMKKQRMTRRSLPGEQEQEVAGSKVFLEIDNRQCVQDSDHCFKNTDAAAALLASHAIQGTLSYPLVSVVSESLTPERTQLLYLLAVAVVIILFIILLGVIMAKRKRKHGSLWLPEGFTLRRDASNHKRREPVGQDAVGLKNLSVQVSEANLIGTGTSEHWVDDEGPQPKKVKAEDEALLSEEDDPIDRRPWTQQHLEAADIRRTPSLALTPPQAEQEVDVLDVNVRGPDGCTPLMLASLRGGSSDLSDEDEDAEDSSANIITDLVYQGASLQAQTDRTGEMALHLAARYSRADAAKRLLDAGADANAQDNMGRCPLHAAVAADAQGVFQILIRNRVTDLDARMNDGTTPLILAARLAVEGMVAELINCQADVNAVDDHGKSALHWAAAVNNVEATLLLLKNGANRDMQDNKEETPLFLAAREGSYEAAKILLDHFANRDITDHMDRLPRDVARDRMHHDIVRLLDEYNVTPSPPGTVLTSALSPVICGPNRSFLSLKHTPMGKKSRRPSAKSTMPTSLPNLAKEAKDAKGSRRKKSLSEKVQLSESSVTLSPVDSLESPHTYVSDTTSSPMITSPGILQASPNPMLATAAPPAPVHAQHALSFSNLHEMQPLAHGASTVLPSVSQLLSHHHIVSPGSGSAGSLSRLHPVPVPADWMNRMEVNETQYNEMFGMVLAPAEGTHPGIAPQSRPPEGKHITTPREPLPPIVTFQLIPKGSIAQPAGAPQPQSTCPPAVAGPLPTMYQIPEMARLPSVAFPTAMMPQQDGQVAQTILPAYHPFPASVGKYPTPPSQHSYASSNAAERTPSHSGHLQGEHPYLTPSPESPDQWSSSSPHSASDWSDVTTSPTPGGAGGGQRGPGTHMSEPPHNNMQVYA
Pro-neuregulin-1, membrane-bound isoform (Homo sapiens), sequence (Q02297 whole entry, looked up, the tested form may be a part, canonical isoform): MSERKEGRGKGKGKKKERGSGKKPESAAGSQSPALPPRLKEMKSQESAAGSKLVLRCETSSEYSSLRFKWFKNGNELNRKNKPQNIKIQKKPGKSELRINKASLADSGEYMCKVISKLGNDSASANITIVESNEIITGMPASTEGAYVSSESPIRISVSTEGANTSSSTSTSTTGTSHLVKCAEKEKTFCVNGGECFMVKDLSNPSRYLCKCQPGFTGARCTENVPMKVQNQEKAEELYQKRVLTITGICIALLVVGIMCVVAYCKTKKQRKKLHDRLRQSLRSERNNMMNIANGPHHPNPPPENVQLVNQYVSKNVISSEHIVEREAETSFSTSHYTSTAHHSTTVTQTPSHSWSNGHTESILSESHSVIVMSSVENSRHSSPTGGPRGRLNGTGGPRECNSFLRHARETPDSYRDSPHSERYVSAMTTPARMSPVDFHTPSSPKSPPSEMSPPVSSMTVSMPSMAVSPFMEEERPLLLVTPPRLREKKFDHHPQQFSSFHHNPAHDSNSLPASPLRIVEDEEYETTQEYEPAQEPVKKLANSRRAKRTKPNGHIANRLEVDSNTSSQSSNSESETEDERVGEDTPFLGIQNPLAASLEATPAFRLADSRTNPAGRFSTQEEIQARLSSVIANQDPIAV

Structure (SMILES)	composite z-score [1]	composite z-score [2]	composite z-score [3]	composite z-score [4]	composite z-score [5]	composite z-score [6]	composite z-score [7]	z-score [8]	composite z-score [9]	composite z-score [10]
Cc1ccc(S[C@]2(C(=O)NC3CC3)CC(=O)N(Cc3cc(C(F)(F)F)cc(C(F)(F)F)c3)[C@@H]2c2ccc(CO)cc2)cc1	-0.293	0.0772	-0.138	0.138	0.1	0.522	1.24	-0.799 (inactive)	0.0733	-0.295
C[C@H]1COC(=O)[C@H](Cc2ccccc2)NC(=O)[C@@H](C)COC(=O)[C@H](Cc2ccccc2)NC1=O	-0.275	0.381	-0.136	0.718	0.694	0.815	1.11	-1.06 (inactive)	0.0531	-0.0994
COCCOC(=O)N1C(=O)[C@@]2(c3ccccc31)[C@H](C(=O)N1CCc3cc(OC)c(OC)cc3C1)[C@H]1C(=O)O[C@H](c3ccccc3)[C@H](c3ccccc3)N1[C@@H]2c1ccccc1OCCO	0.221	0.409	-0.0009	0.66	0.809	0.607	1.04	-0.381 (inactive)	0.481	0.251
CO[C@H]1COC(=O)[C@H](CCSC)NC(=O)CC=C[C@@H](C)COC(=O)[C@@H](OCc2ccccc2)C=C[C@@H]1C	-0.929	2.45	-0.294	-0.226	-0.206	-0.37	0.782	-0.592 (inactive)	-0.327	-0.0047
CC(C)[Si](OCC[C@H]1O[C@]2(C(=O)N(Cc3ccccc3)c3ccccc32)[C@@H](C)[C@@H]1[Si](C)(C)O)(C(C)C)C(C)C	-0.143	-0.149	-0.25	0.164	-0.0407	0.676	-0.0474	0.562 (inactive)	0.292	0.0373
C[C@H]1C2[C@H](Cc3ccccc3)NC(=O)[C@]23C(=O)N[C@H](Cc2ccccc2)C(=O)N[C@@H](Cc2ccccc2)C(=O)NC/C=C\C/C=C/C3[C@@H]2O[C@]12C (stereo not given in full)	-0.446	0.107	-0.147	0.388	0.155	-0.384	-0.199	-0.293 (inactive)	-0.137	0.122
[N-]=[N+]=NCc1ccccc1C[C@@]1(C(=O)N2CCOCC2)N=C(c2ccc(OCCCO)cc2)O[C@@H]1c1ccccc1N=[N+]=[N-]	0.308	0.968	0.345	0.819	1.59	1.13	1.26	-2.14 (inactive)	0.889	-0.146
N#Cc1ccc(NN2C(C(O)c3ccc(I)cc3)C=CC3C(=O)N(c4ccccc4)C(=O)C32)cc1 (stereo not given)	0.0909	-0.0384	0.105	0.587	1.32	1.76	1.28	-2.73 (inactive)	0.857	0.0854
CO[C@H]1COC(=O)[C@@H](C)NC(=O)CC=C[C@@H](C)[C@H](OC)COC(=O)CC=C[C@@H]1C	-0.691	1.95	-0.229	-0.895	-1.41	-0.615	0.479	-1.32 (inactive)	-0.0849	0.0596
CN(C)c1ccc(C(O)C2C=CC3C(=O)NC(=O)C3N2Nc2ccc(Cl)cc2Cl)cc1 (stereo not given)	0.649	-0.0467	0.021	0.294	0.879	1.18	1.11	3.74 (inactive)	1.38	0.0677
C=CCN1C(=O)[C@@]2(O[C@@H](CCn3cc([C@H](O)c4ccccc4)nn3)[C@H]([Si](C)(C)c3ccc(OC)cc3)[C@H]2C)c2cc(N3CCOC3=O)ccc21	0.228	0.39	-0.104	0.105	-0.261	-0.344	1.1	-2 (inactive)	-0.0319	-0.0645
COc1cccc([C@@H]2[C@@H](C)CC[C@H]3C(=O)N(C)[C@@H](C(C)C)C(=O)N23)c1	-0.413	0.353	-0.174	0.391	0.188	0.0253	0.475	0.056 (inactive)	-0.0409	0.154
CCCNC(=O)[C@@]1(Sc2ccc(C)cc2)CC(=O)N(Cc2ccccc2Cl)[C@@H]1c1ccc(CO)cc1	0.295	-0.106	-0.0711	0.122	0.653	-0.0272	1.3	-3.75 (inactive)	0.427	-0.0672

From PubChem BioAssay
